Consider 94 compounds from PubChem BioAssay AID1822 (The Scripps Research Institute Molecular Screening Center, 2009).

The whole screen tested about 290,000 compounds, of which about 3,500 (1.2%) were called active. What follows is part of a selection rich in actives, with near analogues and random picks from the rest. Unmarked numbers belong to inactive results.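 How the source made its calls: active means inhibition above the campaign mean inhibition over all tested compounds plus 3 SD (cut at about 28% in these data); inactive means the rest.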

The assay has as its system M18 aspartyl aminopeptidase (Plasmodium falciparum 3D7). Nature of the assay: PfM18AAP inhibitors, malaria aminopeptidase, primary screen, biochemical, QFRET, recombinant enzyme (AID 1822).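 Further: 0% = plate median of test compound wells and 100% = 2 mM ZnCl2.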 Conditions: H-Glu-NHMec fluorogenic cleavage, at 7.35 µM, hits give high values.
Regarding `O=C1C2C3C=CC(C4CC34)C2C(=O)N1/N=C/c1ccc(-c2ccccc2[N+](=O)[O-])o1` (centres undefined), the inhibition was -5.14%.

Take `CC(=O)N1c2ccc(S(=O)(=O)N3CCC(C(=O)N4CCN(c5ccccc5)CC4)CC3)cc2CC1C` (centres undefined): the inhibition was 5.96%.

As to `Cc1ccc(Sc2cc(N3CCOCC3)nc(-c3ccccc3)n2)cc1`, the inhibition was 28.3% (active).

Turning to `Cc1ccc(S(=O)(=O)NNC(=O)/C=C/c2cccc(F)c2)cc1`, the inhibition was 12.8%. On to `CCOc1ccc(N/C=C/C(=O)c2ccccc2)cc1`, for which the inhibition is 0.48%. As for `O=C(Nc1ccccc1Cl)Nc1cccc2cccnc12`, the inhibition was 6.47%.

With `CCN1CCN(C(=O)C2CCN(S(=O)(=O)c3cc(Cl)ccc3Cl)CC2)CC1`, the inhibition was -5.08%. Take `CCN(CC)S(=O)(=O)c1cc([N+](=O)[O-])ccc1NNC(=O)Nc1ccccc1`: the inhibition was 48.1% (active). With `O=C(CCn1nnc2ccccc21)OCC(=O)c1ccc([N+](=O)[O-])cc1`, the inhibition was 21.8%. Regarding `CCOC(=O)N1CCN(C(=O)c2ccc3c(=O)n(CCc4ccc(OC)c(OC)c4)c(=O)[nH]c3c2)CC1`, the inhibition is 4.45%. As to `Oc1ccccc1N1CCN(C(=S)NCc2ccccc2)CC1`, the inhibition was 9.57%. Turning to `Cc1ccc(CN(Cc2cccnc2)C(=S)Nc2cccc(Cl)c2C)cc1`, the inhibition is -8.48%.

As for `N#C/C(=C\c1ccc(-c2cccc([N+](=O)[O-])c2)o1)C(=O)NCCN1CCOCC1`, the inhibition was 2.81%. As to `O=C(O)CCn1c(Cc2ccccc2)nc2ccccc21`, the inhibition is -1.96%.

With `Cc1ccsc1C(=O)N[C@@H](C)c1nnc2ccccn12`, the inhibition was -8.31%. `Cc1cc(=O)[nH]c(SCC(N)=O)c1C#N`: the inhibition is 6.8%. With `Cn1c(SCC(=O)N/N=C/c2ccc(O)c(O)c2)nc2ccccc21`, the inhibition was 61.1% (active). In the case of `CN(C)CCCN(C(=O)COc1ccccc1)c1nc2c(Cl)cccc2s1`, the inhibition is -2.07%. Turning to `COc1ccccc1NC(=O)c1ccc2nc(N3C(=O)CCC3=O)sc2c1`, the inhibition was -4.36%. Take `CCc1ccc(Nc2nnc(SCC(=O)c3ccc4c(c3)NC(=O)CO4)s2)cc1`: the inhibition was 3.56%. With `Oc1ccc(N=Cc2c(O)ccc3ccccc23)cc1`, the inhibition was 28.4% (active). As for `Cc1nc2ccccc2nc1N/N=C/c1ccc(O)cc1O`, the inhibition is 31.6% (active). For the compound `Cc1cc(NC(=O)CSc2nc(=O)cc(N)n2-c2ccc(F)cc2)no1`, the inhibition is 2.27%.

Turning to `COc1cc(SC)ccc1C(=O)N(Cc1ccccc1)c1ccccc1`, the inhibition is 0.45%. As for `Cc1ccc2occ(/C=N/NC(=O)c3ccccc3C)c(=O)c2c1`, the inhibition was 6.11%. As for `CC(=O)NC(=S)NNC(=O)c1ccc(Br)cc1`, the inhibition was 10.7%. Next, `Cc1ccc(/C=N/NC(=O)CSc2ccccn2)o1`: 5.97%. As for `COc1ccc(C(CNC(=O)COc2ccc([N+](=O)[O-])cc2)N2CCCCC2)cc1` (centres undefined), the figure is -7.22%; as for `Cc1cc(C)cc(Oc2c(C(F)(F)F)oc3cc(OCC(=O)O)ccc3c2=O)c1`, 0.89%.

Regarding `CC(C)C1N=C2c3ccccc3N=C(SCC(=O)c3ccc(O)c(O)c3)N2C1=O` (centres undefined), the inhibition is 55.1% (active). Turning to `Cc1ccc(-n2c(C)cc(/C=N/Nc3ccc([N+](=O)[O-])cn3)c2C)c(C)c1`, the inhibition was 7.66%. As for `COc1cccc(C(=O)Nc2nnc(S(=O)(=O)N(C)c3ccccc3)s2)c1`, the figure is -1.4%; as for `N#Cc1ccccc1-n1c(N)c(C(=O)N2CCCC2)sc1=S`, 29.2% (active); as for `O=C(CSc1nc2ccc([N+](=O)[O-])cc2[nH]1)c1ccc(Cl)cc1`, 3.49%. As for `C/C(Cc1ccccc1)=N\NC(=O)CNC(=O)c1ccccc1Cl`, the figure is 6.33%; as for `CCn1c(SCC(=O)NNC(=O)c2ccc(OC)cc2)nnc1C(C)C`, 4.07%; as for `Cc1nc([N+](=O)[O-])nn1C12CC3CC(CC(Br)(C3)C1)C2`, 13.9%. As for `ONC(=Nc1ccccc1)c1ccccc1Cl`, the inhibition was 40.1% (active). Consider `O=C(CN1CCN(c2ccc(O)cc2)CC1)Nc1ccc(-c2ccccc2)cc1`, for which the inhibition was 42% (active). As for `COc1ccc(Cl)cc1NC(=O)CN1CCN(C(=O)N2CCOCC2)CC1`, the inhibition is -7.2%. For `N=c1c2c3c(sc2ncn1N)CCCC3`, the inhibition is 2.91%.

Consider `Cc1ccsc1/C=N/NC(=O)Cc1cc(=O)[nH][nH]1`, for which the inhibition was 1.38%.

Regarding `COc1ccc(CNC(=O)C2CCN(C(=O)c3ccco3)CC2)cc1`, the inhibition was 2.47%. Consider `CN(C)c1ccc(-c2nnc(-c3cccnc3)o2)cc1`, for which the inhibition is 10.3%. In the case of `Cc1ccsc1/C=N/Nc1ccc(Cl)nn1`, the inhibition was 38.9% (active). Turning to `C/C(=N\NC(=O)c1ccoc1C)c1ccccc1O`, the inhibition is 31.6% (active). Take `NC(=O)C1CCN(C(=O)/C(=C/c2ccco2)NC(=O)c2ccccc2)CC1`: the inhibition is 35.1% (active). `CCc1ccc(NC(=O)N2CCc3ccccc3C2)cc1`: the inhibition is -1.34%. For `Cc1cc(C)nc(N/N=C/c2c(C)oc3ccccc23)n1`, the inhibition is -6.94%.

On to `CN1CCN(S(=O)(=O)c2ccc(NC(=S)NC(=O)C3CC3)cc2)CC1`, for which the inhibition is 3.06%. As to `CCC(C)[C@H](NC(=O)N1CCn2c1nc1ccccc12)C(=O)NCc1ccc(OC)cc1` (some centres undefined), the inhibition is 9.53%.

For the compound `CN(C(=O)CC1C(=O)NCCN1Cc1ccc2ccccc2c1)C1CCOCC1` (centres undefined), the inhibition was 9.14%.

On to `O=C(CCC1CCN(C(=O)c2cccc(Cl)c2F)CC1)Nc1ccccc1`, for which the inhibition was 4.45%.

On to `CCOCCCNC(=O)c1ccc(CS(=O)(=O)c2cccc(C(F)(F)F)c2)o1`, for which the inhibition is 78.5% (active). Consider `CN1CCN(CCCCOc2ccccc2-c2ccccc2)CC1`, for which the inhibition was 2.29%. For `CC(=O)N(c1ccc2oc(=O)sc2c1)S(=O)(=O)c1ccc(C)cc1`, the inhibition is 32.7% (active). For the compound `O=C1CCN(CCc2ccccc2)CCN1CCOc1ccccc1`, the inhibition is 1.32%. `CCOC(=O)C1CCCN(S(=O)(=O)c2ccc3c(c2)C(C)(C)C(=O)N3C)C1` (centres undefined): the inhibition was 7.85%. Regarding `Oc1ccc(-n2nnnc2SCc2c(F)cccc2Cl)cc1`, the inhibition is 9.59%.

`Cc1nc2nc(COc3ccccc3)[nH]n2c(=O)c1Cc1ccccc1`: the inhibition was 5.29%. Consider `Oc1c(Br)cccc1/C=N/Nc1c(F)c(F)c(F)c(F)c1F`, for which the inhibition is -1.11%.

Take `CC(=O)Oc1ccccc1C(=O)Nc1ncc([N+](=O)[O-])s1`: the inhibition was 35.7% (active). On to `Cc1ccc(C(=O)N/C(=C\c2ccco2)C(=O)N2CCSCC2)cc1C`, for which the inhibition was -11%.

For the compound `O=C(Cc1ccccc1)Nc1ccc(NC(=O)c2cccnc2)cc1`, the inhibition was -1.2%. Next, `CC(=O)c1ccc(NC(=O)CCc2nnc3ccc(NCc4ccco4)nn23)cc1`: 46.3% (active). As for `Cc1ccc(OCC(=O)Nc2nnc(-c3ccco3)s2)cc1`, the figure is -1.67%; as for `CNC(=O)/C(C#N)=C/c1c(F)cccc1Cl`, -1.65%; as for `CCOc1ccc(-n2c(O)c(/C=N/c3ccnn3Cc3ccncc3)c3ccccc3c2=O)cc1`, 5.65%. For the compound `COc1ccc(CCOC(=O)CNC(=O)c2ccc(Cl)cc2Cl)cc1`, the inhibition was 2.28%. Turning to `COc1cc(C)c(C)cc1S(=O)(=O)N1CCCc2ccccc21`, the inhibition was -5.85%.

Take `COc1cc(S(=O)(=O)Nc2ncn[nH]2)ccc1Cl`: the inhibition is 51.4% (active). For the compound `COC(=O)C1[C@H]2SC(C)(C)C(C(=O)OC)N2C(=O)N1Cc1nc2ccccc2s1` (some centres undefined), the inhibition is 2.76%.

`Cc1nc2nc[nH]n2c(=O)c1C/C=C/c1ccccc1`: the inhibition is 41.7% (active). Regarding `NC(=O)c1c(NC(=O)CSc2nc(N)cc(=O)[nH]2)sc2c1CCCC2`, the inhibition is 8.38%. Turning to `O=C(O)c1cccc(N2C(=O)Nc3ccccc3N2O)c1`, the inhibition is -0.41%.

Regarding `O=C(NCCO)C(=O)NCC(c1ccc2c(c1)OCO2)N1CCN(c2ccc(F)cc2)CC1` (centres undefined), the inhibition was 2.98%. In the case of `O=C(c1cnc(Cl)c(Cl)c1)N1CCN(S(=O)(=O)c2ccc(F)cc2)CC1`, the inhibition is -8.29%. Next, `Cc1cnc(NC(=O)CSc2nnc(C)s2)s1`: -8.35%; `COc1ccc(C(=O)NCc2nnc(SCC(=O)NC3=NCCS3)n2C)cc1`: -2.4%. As to `COc1cc(COCC(O)CN2CCN(Cc3ccc4c(c3)OCO4)CC2)cc(OC)c1OC` (centres undefined), the inhibition is 1.06%.

As to `COc1ccc(NC(=O)COc2ccc(C(=O)c3ccc(F)cc3)cc2)cc1S(N)(=O)=O`, the inhibition was -0.83%. Consider `COc1cc(Br)cc(/C=N/c2ncn[nH]2)c1O`, for which the inhibition is 61.7% (active).

With `CC(=O)N1CCOc2ccc(S(=O)(=O)N3CCN(c4cccc(C(F)(F)F)c4)CC3)cc21`, the inhibition is -2.98%. Consider `O=C(Oc1ccc(Br)cc1C(=S)N1CCOCC1)c1cccc([N+](=O)[O-])c1`, for which the inhibition was 36.5% (active). Consider `O=C1CSC(=S)N1/N=C/c1ccc(O)c([N+](=O)[O-])c1`, for which the inhibition is 39.1% (active).

`COc1ccc(C(=O)NC(=S)NNC(=O)c2c(-c3ccccc3)noc2C)cc1`: the inhibition was 5.86%. Regarding `CC(C)(C)N(Cc1ccccc1)C(=O)c1ccncc1`, the inhibition is 2.34%. In the case of `CCc1cccc(C)c1NC(=O)CSc1nnc(-c2ccco2)n1N`, the inhibition is 3.63%.

Take `CSCCC(NS(=O)(=O)c1ccc(C)cc1)C(=O)N1CCCC1` (centres undefined): the inhibition was -2.59%.

Regarding `COc1cccc(/C=N/Nc2ncc(C(F)(F)F)cc2Cl)c1O`, the inhibition was 12.8%. `Cc1ccc(C(=O)c2c(NC(=O)c3ccncc3)sc3c2CCCC3)cc1`: the inhibition is -11.4%. Regarding `Cc1c(C)n(Cc2ccc(Cl)cc2)c2ccc(C(=O)NCCCN3CCOCC3)cc12`, the inhibition is -3.58%. For `Cc1cccc([C@@H]2[C@@H]3C(=O)N(Cc4ccccc4)C(=O)[C@@H]3[C@]3(C)C(=O)N(c4ccc(Br)cc4)C(=O)N23)c1`, the inhibition was -12%. Take `CCCn1c2ccccc2c2cnn(CC(=O)NCCCN3CCCCC3CC)c(=O)c21` (centres undefined): the inhibition is 2.69%.

As usually defined, the inhibition is the drop in the measured response relative to a control, in per cent.
